“And” between values parts separate entries of the source, which are not always exact repeats. Equal values may be shown once. Inconclusive results are not listed. A call without a number means that no potency is given here. Where a structure was tested more than once in an assay, its records may differ in their call. The source made the active and inactive calls. The call rests on the fitted dose curve; in most records, active means well fitted curve in the direction sought with a large enough effect in the repeat runs; inconclusive means weak or mixed curves; inactive means no such curve, though single readings can be large; an effect the other way counts as inactive or inconclusive.
Tests used:
[1] = A CellTox Green Cytotoxicity Assay to monitor cytotoxicity in HEK293 cells - 40 hour (AID 1224871); further: nearly all actives have a fitted effect of over 45% in size; further: potency means the concentration at half of the fitted maximal effect
Method in brief: (§1)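 Read-out: fluorescence of a cell-impermeant cyanine dye staining DNA of dead cells, proportional to cytotoxicity. HEK293, 600 cells/well with reagent, compound (23 nL DMSO) added after 5 h; reads at 0, 8, 16, 24, 32, 40 h.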

[2] = qHTS RealTime-Glo MT Cell Viability Assay in HEK293 cells - 16 hour (AID 1224872); further: nearly all actives have a fitted effect of over 50% in size; further: potency means the concentration at half of the fitted maximal effect
Method in brief: (§2)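 Luminescence generated by NanoLuc from substrate produced by living HEK293 cells served as the viability signal. Each value reflects the reading at its stated time point during continuous 40 h compound exposure at 37 C.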

[3] = qHTS RealTime-Glo MT Cell Viability Assay in HepG2 cells - 8 hour (AID 1224873); further: nearly all actives have a fitted effect of over 55% in size; further: potency means the concentration at half of the fitted maximal effect
Method in brief: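 HepG2 cells mixed with RealTime-Glo MT reagents (NanoLuc plus cell-permeant prosubstrate) were seeded at 600 cells/well, incubated 5 h at 37 C/5% CO2, then pinned with compounds in DMSO; nonlytic luminescence tracked viability during 40 h treatment.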

[4] = qHTS RealTime-Glo MT Cell Viability Assay in HEK293 cells - 40 hour (AID 1224874); details: RealTime-Glo luminescence; max response: stronger effect = lower value; further: nearly all actives have a fitted effect of over 50% in size; further: potency means the concentration at half of the fitted maximal effect
Method in brief: (§3)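 Luminescence readout at each listed time point; HEK293, 600 cells/well, RealTime-Glo MT reagent added with cells; compounds pinned (23 nL in DMSO) after 5 h at 37 C; continuous culture at 37 C.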

[5] = A CellTox Green Cytotoxicity Assay to monitor cytotoxicity in HEK293 cells - 24 hour (AID 1224875); further: nearly all actives have a fitted effect of over 45% in size; further: potency means the concentration at half of the fitted maximal effect
Method in brief: as §1

[6] = A CellTox Green Cytotoxicity Assay to monitor cytotoxicity in HepG2 cells - 16 hour (AID 1224876); further: nearly all actives have a fitted effect of over 45% in size; further: potency means the concentration at half of the fitted maximal effect
Method in brief: (§4)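 HepG2, 600 cells/well premixed w/ CellTox Green; 5 h settle, 37 C/5% CO2; pintool cpd add (DMSO); 37 C, 40 h; fluorescence read at 0, 8, 16, 24, 32, 40 h.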

[7] = A CellTox Green Cytotoxicity Assay to monitor cytotoxicity in HepG2 cells - 24 hour (AID 1224878); further: nearly all actives have a fitted effect of over 45% in size; further: potency means the concentration at half of the fitted maximal effect
Method in brief: as §4

[8] = qHTS RealTime-Glo MT Cell Viability Assay in HEK293 cells - 0 hour (AID 1224880)
Method in brief: as §3

[9] = A CellTox Green Cytotoxicity Assay to monitor cytotoxicity in HEK293 cells - 32 hour (AID 1224881); further: nearly all actives have a fitted effect of over 40% in size; further: potency means the concentration at half of the fitted maximal effect
Method in brief: as §1

[10] = A CellTox Green Cytotoxicity Assay to monitor cytotoxicity in HepG2 cells - 0 hour (AID 1224882); further: nearly all actives have a fitted effect of over 35% in size
Method in brief: as §4

[11] = qHTS RealTime-Glo MT Cell Viability Assay in HepG2 cells - 16 hour (AID 1224885); further: nearly all actives have a fitted effect of over 50% in size; further: potency means the concentration at half of the fitted maximal effect
Method in brief: (§5)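 Tox21 10K library screened in qHTS format on HepG2 cells carrying RealTime-Glo reagents. Compounds were added after a 5 h preincubation, and the luminescent signal from continuous culture was measured repeatedly during 40 h treatment.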

[12] = qHTS RealTime-Glo MT Cell Viability Assay in HepG2 cells - 0 hour (AID 1224889); further: nearly all actives have a fitted effect of over 50% in size
Method in brief: as §5

[13] = A CellTox Green Cytotoxicity Assay to monitor cytotoxicity in HepG2 cells - 8 hour (AID 1224890); further: nearly all actives have a fitted effect of over 45% in size; further: potency means the concentration at half of the fitted maximal effect
Method in brief: as §4

[14] = A CellTox Green Cytotoxicity Assay to monitor cytotoxicity in HepG2 cells - 40 hour (AID 1224879); further: nearly all actives have a fitted effect of over 40% in size; further: potency means the concentration at half of the fitted maximal effect
Method in brief: as §4

[15] = A CellTox Green Cytotoxicity Assay to monitor cytotoxicity in HepG2 cells - 32 hour (AID 1224883); further: nearly all actives have a fitted effect of over 50% in size; further: potency means the concentration at half of the fitted maximal effect
Method in brief: as §4

[16] = A CellTox Green Cytotoxicity Assay to monitor cytotoxicity in HEK293 cells - 8 hour (AID 1224884); further: nearly all actives have a fitted effect of over 35% in size; further: potency means the concentration at half of the fitted maximal effect
Method in brief: as §1

[17] = qHTS RealTime-Glo MT Cell Viability Assay in HEK293 cells - 8 hour (AID 1224887); further: nearly all actives have a fitted effect of over 50% in size; further: potency means the concentration at half of the fitted maximal effect
Method in brief: as §3

[18] = A CellTox Green Cytotoxicity Assay to monitor cytotoxicity in HEK293 cells - 16 hour (AID 1224888); further: nearly all actives have a fitted effect of over 35% in size; further: potency means the concentration at half of the fitted maximal effect
Method in brief: as §1

[19] = qHTS RealTime-Glo MT Cell Viability Assay in HepG2 cells - 32 hour (AID 1224877); further: nearly all actives have a fitted effect of over 55% in size; further: potency means the concentration at half of the fitted maximal effect
Method in brief: as §5

[20] = qHTS RealTime-Glo MT Cell Viability Assay in HEK293 cells - 24 hour (AID 1224886); further: nearly all actives have a fitted effect of over 50% in size; further: potency means the concentration at half of the fitted maximal effect
Method in brief: as §2

NC(=NCCCCCCN=C(N)/N=C(\N)Nc1ccc(Cl)cc1)/N=C(\N)Nc1ccc(Cl)cc1
Potency [1]: 15.8 µM (active) [middle of 4 runs]
Potency [2]: 19.8 µM (active) [middle of 4 runs]
Potency [3]: 48.7 µM (active) and 44.4 µM (active) and inactive
Potency [4]: 6.88 µM (active) [middle of 5 runs]
Potency [5]: 24.4 µM (active) [middle of 4 runs]
Potency [6]: 19.8 µM (active) [middle of 4 runs]
Potency [7]: 21.8 µM (active) [middle of 4 runs]
Potency [8]: inactive
Potency [9]: 19.4 µM (active) [middle of 4 runs]
Potency [10]: inactive
Potency [11]: 43.4 µM (active) and 31.5 µM (active) and 24.4 µM (active)
Potency [12]: inactive
Potency [13]: 54.6 µM (active)

CSc1ccc(C(=O)c2[nH]c(=O)[nH]c2C)cc1
Potency [1]: inactive
Potency [2]: inactive
Potency [3]: inactive
max response [4]: 2.74% (inactive)
Potency [5]: inactive
Potency [6]: inactive
Potency [7]: inactive
Potency [14]: inactive
Potency [8]: inactive
Potency [9]: inactive
Potency [10]: inactive
Potency [15]: inactive
Potency [16]: inactive
Potency [11]: inactive
Potency [17]: inactive
Potency [18]: inactive
Potency [12]: inactive
Potency [13]: inactive

NNc1nc(-c2ccc(N)cc2)cs1
Potency [1]: inactive
Potency [2]: inactive
Potency [3]: inactive
Potency [4]: 21.9 µM (active)
Potency [5]: inactive
Potency [6]: inactive
Potency [7]: inactive
Potency [14]: inactive
Potency [8]: inactive
Potency [9]: inactive
Potency [10]: inactive
Potency [15]: inactive
Potency [11]: inactive
Potency [17]: inactive
Potency [18]: inactive
Potency [13]: inactive

Cc1cc(O)c2ccccc2c1O
Potency [1]: 9.52 µM (active)
Potency [2]: 7.56 µM (active)
Potency [3]: 10.7 µM (active)
Potency [4]: 8.49 µM (active)
Potency [5]: 9.52 µM (active)
Potency [6]: 13.4 µM (active)
Potency [19]: 13.4 µM (active)
Potency [7]: 13.4 µM (active)
Potency [14]: 13.4 µM (active)
Potency [9]: 9.52 µM (active)
Potency [10]: inactive
Potency [15]: 13.4 µM (active)
Potency [16]: 9.52 µM (active)
Potency [11]: 13.4 µM (active)
Potency [20]: 7.56 µM (active)
Potency [17]: 5.35 µM (active)
Potency [18]: 9.52 µM (active)
Potency [13]: 21.3 µM (active)

CN(C)c1ccc(SC#N)cc1
Potency [1]: inactive
Potency [2]: inactive
Potency [3]: inactive
max response [4]: 0.13% (inactive)
Potency [5]: inactive
Potency [6]: inactive
Potency [7]: inactive
Potency [14]: inactive
Potency [8]: inactive
Potency [9]: inactive
Potency [10]: inactive
Potency [15]: inactive
Potency [11]: inactive
Potency [20]: inactive
Potency [17]: inactive
Potency [18]: inactive
Potency [12]: inactive
Potency [13]: inactive

CCC(C)Nc1ccc(NC(C)CC)cc1 (stereo not given)
Potency [1]: 12.5 µM (active)
Potency [2]: 4.45 µM (active)
Potency [3]: 19.9 µM (active)
Potency [4]: 3.97 µM (active)
Potency [5]: 17.7 µM (active)
Potency [6]: 35.3 µM (active)
Potency [19]: 17.7 µM (active)
Potency [7]: 22.3 µM (active)
Potency [14]: 17.7 µM (active)
Potency [9]: 12.5 µM (active)
Potency [10]: inactive
Potency [15]: 19.9 µM (active)
Potency [11]: 17.7 µM (active)
Potency [20]: 4.45 µM (active)
Potency [17]: 4.99 µM (active)
Potency [18]: 39.7 µM (active)

O=c1[nH]cnc2nc[nH]c12
Potency [1]: inactive
Potency [2]: inactive
Potency [3]: inactive
max response [4]: 3.71% (inactive)
Potency [5]: inactive
Potency [6]: inactive
Potency [7]: inactive
Potency [14]: inactive
Potency [8]: inactive
Potency [9]: inactive
Potency [10]: inactive
Potency [16]: inactive
Potency [11]: inactive
Potency [20]: inactive
Potency [17]: inactive
Potency [18]: inactive
Potency [12]: inactive
Potency [13]: inactive

CCCCCCCC/C=C/CCCCCCCC1=NCCN1CCO
Potency [1]: 30.9 µM (active)
Potency [2]: 21.9 µM (active)
Potency [3]: 43.6 µM (active)
Potency [4]: 19.5 µM (active)
Potency [5]: 24.5 µM (active)
Potency [6]: 21.9 µM (active)
Potency [7]: 13.8 µM (active)
Potency [14]: 12.3 µM (active)
Potency [9]: 24.5 µM (active)
Potency [10]: inactive
Potency [15]: 13.8 µM (active)
Potency [16]: 49 µM (active)
Potency [11]: 24.5 µM (active)
Potency [20]: 19.5 µM (active)
Potency [17]: 43.6 µM (active)
Potency [18]: 34.7 µM (active)
Potency [12]: inactive
Potency [13]: 49 µM (active)

COc1cc(/C=C/C(=O)O[C@H]2CC[C@]34C[C@]35CC[C@]3(C)[C@@H]([C@H](C)CCC=C(C)C)CC[C@@]3(C)[C@@H]5CC[C@H]4C2(C)C)ccc1O
Potency [1]: inactive
Potency [2]: inactive
Potency [3]: inactive
max response [4]: 1.32% (inactive)
Potency [5]: inactive
Potency [6]: inactive
Potency [7]: inactive
Potency [14]: inactive
Potency [9]: inactive
Potency [10]: inactive
Potency [15]: inactive
Potency [16]: inactive
Potency [11]: inactive
Potency [17]: inactive
Potency [18]: inactive
Potency [12]: inactive
Potency [13]: inactive

Oc1c(Cl)cc(Cl)c2cccnc12
Potency [1]: 9.52 µM (active)
Potency [2]: inactive
Potency [3]: inactive
Potency [4]: 8.49 µM (active)
Potency [5]: inactive
Potency [6]: inactive
Potency [19]: inactive
Potency [14]: 8.49 µM (active)
Potency [9]: 5.35 µM (active)
Potency [10]: inactive
Potency [15]: 9.52 µM (active)
Potency [16]: inactive
Potency [11]: inactive
Potency [17]: inactive
Potency [18]: inactive
Potency [12]: inactive
Potency [13]: inactive

Oc1cc2ccccc2c2ccccc12
Potency [1]: 15.5 µM (active)
Potency [2]: 6.92 µM (active)
Potency [3]: 11 µM (active)
Potency [4]: 11 µM (active)
Potency [5]: 19.5 µM (active)
Potency [6]: 13.8 µM (active)
Potency [19]: 11 µM (active)
Potency [7]: 11 µM (active)
Potency [14]: 11 µM (active)
Potency [9]: 17.4 µM (active)
Potency [10]: inactive
Potency [15]: 11 µM (active)
Potency [16]: inactive
Potency [17]: 3.47 µM (active)
Potency [18]: inactive
Potency [12]: inactive
Potency [13]: inactive

CC[C@H]1O[C@]2(CC[C@@H]1C)C[C@@H]1C[C@@H](C/C=C(\C)C[C@@H](C)/C=C/C=C3\CO[C@@H]4[C@H](O)C(C)=C[C@@H](C(=O)O1)[C@]34O)O2
Potency [1]: 43.3 µM (active)
Potency [2]: 38.5 µM (active)
Potency [3]: 48.5 µM (active)
Potency [4]: 24.3 µM (active)
Potency [5]: 48.5 µM (active)
Potency [6]: 48.5 µM (active)
Potency [19]: 43.3 µM (active)
Potency [14]: 27.3 µM (active)
Potency [8]: inactive
Potency [9]: 48.5 µM (active)
Potency [10]: inactive
Potency [15]: 27.3 µM (active)
Potency [16]: inactive
Potency [11]: 43.3 µM (active)
Potency [20]: 34.4 µM (active)
Potency [17]: 43.3 µM (active)
Potency [18]: 48.5 µM (active)
Potency [12]: inactive
Potency [13]: 48.5 µM (active)

— PubChem BioAssay (Tox21)
